Read-out in assay [1]: Pyruvate Dehydrogenase Kinase 4 (PDK4), PDK4 (gene 5166)
Put plainly: LTEA_HepaRG_PDK4: Life Technologies and Expression Analysis (LTEA) Assay for Pyruvate Dehydrogenase Kinase 4 (PDK4) using HepaRG (AID 2283525). Conditions: mRNA level, 48 h; actives raise or lower the signal. In a few lines: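 In this multiplexed human HepaRG expression assay, cells are treated 48 h with test chemicals across an eight-point range starting at 100 uM. PDK4 mRNA changes, normalized to ACTB/GAPDH/POLR2A, are fitted in both directions relative to vehicle.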

Read-out in assay [2]: NAD(P)H dehydrogenase [quinone] 1 (NQO1), NQO1 (gene 1728)
Briefly: LTEA_HepaRG_NQO1: Life Technologies and Expression Analysis (LTEA) Assay for NAD(P)H dehydrogenase [quinone] 1 (NQO1) using HepaRG (AID 2283526). Conditions: mRNA level, 48 h; actives raise or lower the signal. The method, boiled down:
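Human HepaRG hepatic cells received chemicals for 48 h in serum-free induction medium with 0.5% DMSO, up to 100 uM. Expression was assessed by TaqMan qRT-PCR against housekeeping controls and fitted bidirectionally against DMSO.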

Read-out in assay [3]: Nuclear factor erythroid 2-related factor 2 (Homo sapiens) (UniProt Q16236)
Briefly: LTEA_HepaRG_NFE2L2: Life Technologies and Expression Analysis (LTEA) Assay for Nuclear factor erythroid 2-related factor 2 (NFE2L2) Transcription Factor using HepaRG (AID 2283527).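 Also: TaqMan qRT-PCR transcript level normalised to ACTB GAPDH and POLR2A housekeeping genes.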 Conditions: mRNA level, 48 h; actives raise or lower the signal. In a few lines: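 Transcript level of NFE2L2 is the read-out, measured by microfluidic TaqMan qRT-PCR and normalized to three housekeeping genes. Human HepaRG cultures received test chemical for 48 h at up to 100 uM in half-log steps. Gain or loss of signal is fitted relative to 0.5% DMSO.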

Read-out in assay [4]: Signal transducer and activator of transcription 3 (Homo sapiens) (UniProt P40763)
Briefly: LTEA_HepaRG_STAT3: Life Technologies and Expression Analysis (LTEA) Assay for Signal transducer and activator of transcription (STAT3) using HepaRG (AID 2283529). Conditions: mRNA level, 48 h; actives raise or lower the signal. The method, boiled down: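 Read-out is STAT3 mRNA level by qRT-PCR, normalized to three housekeeping genes, in human HepaRG liver cells treated for 48 h. Concentrations ran from 100 uM downward in half-log steps; curves were fitted for gain or loss relative to 0.5% DMSO.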

Read-out in assay [5]: solute carrier (SLCO1B1), SLCO1B1 (gene 10599)
Briefly: LTEA_HepaRG_SLCO1B1: Life Technologies and Expression Analysis (LTEA) Assay for solute carrier (SLCO1B1) using HepaRG (AID 2283530). Conditions: mRNA level, 48 h; actives raise or lower the signal. The method, boiled down: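 Differentiated human HepaRG cells were exposed for 48 h in serum-free induction medium to eight half-log concentrations, top 100 uM, in 0.5% DMSO. SLCO1B1 mRNA was measured by qRT-PCR, normalized to ACTB, GAPDH and POLR2A, and fitted bidirectionally against DMSO.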

Read-out in assay [6]: sulfotransferase 2A1 (SULT2A1), SULT2A1 (gene 6822)
Briefly: LTEA_HepaRG_SULT2A1: Life Technologies and Expression Analysis (LTEA) Assay for sulfotransferase 2A1 (SULT2A1) using HepaRG (AID 2283531). Conditions: mRNA level, 48 h; actives raise or lower the signal. The method, boiled down:
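HepaRG human liver cells, 48 h exposure in serum-free induction medium to 8 half-log concentrations topping at 100 µM (0.5% DMSO), duplicate wells. SULT2A1 mRNA measured by TaqMan qRT-PCR, normalized to ACTB/GAPDH/POLR2A; bidirectional fit against DMSO.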

Read-out in assay [7]: Transforming Growth Factor (TGFA), TGFA (gene 7039)
Put plainly: LTEA_HepaRG_TGFA: Life Technologies and Expression Analysis (LTEA) Assay for Transforming Growth Factor (TGFA) using HepaRG (AID 2283532). Conditions: mRNA level, 48 h; actives raise or lower the signal. In a few lines:
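HepaRG (human liver line), 48 h exposure, 8 conc. half-log down from 100 uM, 0.5% DMSO vehicle, duplicates; serum-free induction medium. TGFA mRNA by TaqMan qRT-PCR, ACTB/GAPDH/POLR2A normalization; gain/loss fit vs DMSO.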

Read-out in assay [8]: Transforming Growth Factor (TGFB1), TGFB1 (gene 7040)
Put plainly: LTEA_HepaRG_TGFB1: Life Technologies and Expression Analysis (LTEA) Assay for Transforming Growth Factor (TGFB1) Transporter using HepaRG (AID 2283533). Conditions: mRNA level, 48 h; actives raise or lower the signal. In a few lines: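 Differentiated HepaRG cells exposed 48 hr in serum-free induction medium to eight half-log concentrations up to 100 uM (0.5% DMSO), duplicate; TGFB1 mRNA by TaqMan qRT-PCR normalised to ACTB, GAPDH, POLR2A; bidirectional fit against DMSO.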

Read-out in a further assay: TIMP1, TIMP1 (gene 7076)
Briefly: LTEA_HepaRG_TIMP1: Life Technologies and Expression Analysis (LTEA) Assay for TIMP1 using HepaRG (AID 2283534).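 Also: TaqMan qRT-PCR signal normalized to ACTB GAPDH and POLR2A housekeeping genes.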 Conditions: mRNA level, 48 h; actives raise or lower the signal. The method, boiled down:
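Differentiated HepaRG cells exposed 48 h in serum-free induction medium, duplicates, eight half-log concentrations from 100 uM in 0.5% DMSO. TIMP1 mRNA by qRT-PCR normalized to ACTB, GAPDH, POLR2A; bidirectional fitting against DMSO.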

Read-out in assay [9]: Thyroid Hormone Responsive (THRSP), THRSP (gene 7069)
Briefly: LTEA_HepaRG_THRSP: Life Technologies and Expression Analysis (LTEA) Assay for Thyroid Hormone Responsive (THRSP) using HepaRG (AID 2283536). Conditions: mRNA level, 48 h; actives raise or lower the signal. The method, boiled down:
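mRNA induction or loss relative to 0.5% DMSO vehicle was fitted bidirectionally across an eight-point curve whose highest exposure was 100 uM. Human HepaRG liver cells received chemicals in duplicate over 48 h before RNA extraction.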

Read-out in assay [10]: Cellular tumor antigen p53 (Homo sapiens) (UniProt P04637)
Briefly: LTEA_HepaRG_TP53: Life Technologies and Expression Analysis (LTEA) Assay for Tumor Protein P53 (TP53) using HepaRG (AID 2283537). Conditions: mRNA level, 48 h; actives raise or lower the signal. The method, boiled down:
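Differentiated HepaRG cells in serum-free induction medium exposed 48 h in duplicate to 8 half-log concentrations, top 100 uM, 0.5% DMSO. TP53 mRNA by TaqMan qRT-PCR (Fluidigm), normalized to ACTB, GAPDH, POLR2A; fitted bidirectionally versus DMSO.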

Read-out in assay [11]: UDP glucuronosyltransferase (UGT1A1), UGT1A1 (gene 54658)
Put plainly: LTEA_HepaRG_UGT1A1: Life Technologies and Expression Analysis (LTEA) Assay for UDP glucuronosyltransferase (UGT1A1) using HepaRG (AID 2283538). Conditions: mRNA level, 48 h; actives raise or lower the signal. The method, boiled down:
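Human liver HepaRG cultures receive test chemical for 48 h, up to 100 uM in 0.5% DMSO, with phenobarbital induction controls. UGT1A1 mRNA is measured by qRT-PCR and normalized to ACTB, GAPDH and POLR2A.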

Read-out in assay [12]: UDP glucuronosyltransferase (UGT1A6), UGT1A6 (gene 54578)
Briefly: LTEA_HepaRG_UGT1A6: Life Technologies and Expression Analysis (LTEA) Assay for UDP glucuronosyltransferase (UGT1A6) using HepaRG (AID 2283539). Conditions: mRNA level, 48 h; actives raise or lower the signal. The method, boiled down:
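Differentiated HepaRG cells, ~100,000/well, were exposed for 48 h in serum-free induction medium with 0.5% DMSO to 8-point half-log series topping at 100 uM, in duplicate. mRNA measured by Fluidigm TaqMan qRT-PCR, normalized to ACTB, GAPDH and POLR2A.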

Read-out in assay [13]: X-box binding protein 1 (XBP1), XBP1 (gene 7494)
Put plainly: LTEA_HepaRG_XBP1: Life Technologies and Expression Analysis (LTEA) Assay for X-box binding protein 1 (XBP1) using HepaRG (AID 2283540). Conditions: mRNA level, 48 h; actives raise or lower the signal. The method, boiled down:
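Differentiated human HepaRG cells in serum-free induction medium exposed 48 h in duplicate to eight half-log concentrations up to 100 uM in 0.5% DMSO. XBP1 mRNA measured by Fluidigm TaqMan qRT-PCR, normalized to ACTB, GAPDH, POLR2A; bidirectional fitting against DMSO.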

A short description of assay [14]: LTEA_HepaRG_LDH_cytotoxicity: Cytotoxicity Assessment in the Life Technologies and Expression Analysis (LTEA) Assay (AID 2283563; active = hit-call score of the fitted dose curve at least 0.9, where 1 is the maximum). The method, boiled down:
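Differentiated HepaRG cells in serum-free induction medium, exposed 48 h in duplicate to 8 half-log concentrations up to 100 uM in 0.5% DMSO. Cytotoxicity from LDH measured in spent medium, fit relative to DMSO.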

Assay [15] can be described thus: TOX21_p53_BLA_p2_viability: Viability Assessment in the Tox21 HCT-116 p53 Agonism Beta-lactamase Assay, Phase 2 (AID 2283591; active = hit-call score of the fitted dose curve at least 0.9, where 1 is the maximum;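 also: compound exposure lasted 16 h at 37 °C; actives lower the ATP signal meaning cytotoxicity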). The method, boiled down: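 Cytotoxicity readout: CellTiter-Glo ATP luminescence, 30 min at room temperature, after the beta-lactamase read. Cells were HCT116 exposed 16 h at 37C to compounds pin-transferred at 217-fold dilution from DMSO stocks.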

Read-out in assay [16]: succinate dehydrogenase complex iron sulfur subunit B (SDHB), SDHB (gene 6390)
Briefly: LTEA_HepaRG_SDHB: Life Technologies and Expression Analysis (LTEA) Assay for succinate dehydrogenase complex iron sulfur subunit B (SDHB) using HepaRG (AID 2283528). Conditions: mRNA level, 48 h; actives raise or lower the signal. The method, boiled down:
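HepaRG cells (~100,000/well, plated 48 h) exposed in duplicate for 48 h in serum-free induction medium to 8-point half-log series from 100 uM in 0.5% DMSO; mRNA by qRT-PCR normalised to ACTB, GAPDH, POLR2A; bidirectional fit versus DMSO.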

Read-out in assay [17]: Tumor necrosis factor receptor 1 (TNFRSF1A), TNFRSF1A (gene 7132)
Briefly: LTEA_HepaRG_TNFRSF1A: Life Technologies and Expression Analysis (LTEA) Assay for Tumor necrosis factor receptor 1 (TNFRSF1A) using HepaRG (AID 2283535). Conditions: mRNA level, 48 h; actives raise or lower the signal. The method, boiled down:
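Differentiated HepaRG cells in serum-free induction medium, exposed 48 h in duplicate to 8 half-log concentrations up to 100 uM in 0.5% DMSO. TNFRSF1A mRNA by Fluidigm TaqMan qRT-PCR, normalized to ACTB, GAPDH, POLR2A; bidirectional fit.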

Inconclusive results are not listed. Activity calls are given as the source filed them. The calls were made as follows, unless noted: active = hit-call score of the fitted dose curve at least 0.9, where 1 is the maximum; inactive = score below 0.9.

Chain of Cellular tumor antigen p53 (Homo sapiens) (P04637 whole entry, looked up): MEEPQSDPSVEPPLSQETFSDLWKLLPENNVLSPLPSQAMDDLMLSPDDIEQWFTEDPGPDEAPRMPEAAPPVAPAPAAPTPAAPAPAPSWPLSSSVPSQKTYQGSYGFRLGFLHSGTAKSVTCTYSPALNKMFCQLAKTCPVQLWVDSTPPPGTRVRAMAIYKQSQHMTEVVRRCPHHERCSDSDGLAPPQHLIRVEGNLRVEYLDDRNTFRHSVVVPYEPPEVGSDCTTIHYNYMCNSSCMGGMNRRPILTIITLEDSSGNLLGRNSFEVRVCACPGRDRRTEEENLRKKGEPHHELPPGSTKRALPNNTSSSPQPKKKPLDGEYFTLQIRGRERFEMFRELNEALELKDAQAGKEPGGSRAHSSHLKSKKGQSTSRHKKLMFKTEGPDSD
Chain of Signal transducer and activator of transcription 3 (Homo sapiens) (P40763 whole entry, looked up): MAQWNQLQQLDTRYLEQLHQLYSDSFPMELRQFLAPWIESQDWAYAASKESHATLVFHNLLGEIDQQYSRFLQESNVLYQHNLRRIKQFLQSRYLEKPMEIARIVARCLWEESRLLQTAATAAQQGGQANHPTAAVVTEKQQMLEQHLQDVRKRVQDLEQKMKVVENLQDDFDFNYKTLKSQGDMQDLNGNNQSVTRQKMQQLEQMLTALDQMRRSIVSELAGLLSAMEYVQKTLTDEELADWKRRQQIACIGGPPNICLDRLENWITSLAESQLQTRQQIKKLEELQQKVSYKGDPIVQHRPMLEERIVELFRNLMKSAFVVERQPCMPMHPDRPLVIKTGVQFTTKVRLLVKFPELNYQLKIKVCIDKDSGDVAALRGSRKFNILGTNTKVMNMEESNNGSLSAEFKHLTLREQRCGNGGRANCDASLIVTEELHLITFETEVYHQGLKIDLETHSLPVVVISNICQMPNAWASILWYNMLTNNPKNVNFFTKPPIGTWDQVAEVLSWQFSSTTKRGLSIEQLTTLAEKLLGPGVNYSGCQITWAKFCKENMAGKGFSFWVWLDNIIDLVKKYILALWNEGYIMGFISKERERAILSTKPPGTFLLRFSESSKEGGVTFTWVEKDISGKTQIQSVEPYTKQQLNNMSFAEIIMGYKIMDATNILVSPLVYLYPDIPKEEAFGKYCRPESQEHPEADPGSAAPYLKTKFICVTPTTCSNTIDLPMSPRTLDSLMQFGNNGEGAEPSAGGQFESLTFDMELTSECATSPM
Chain of Nuclear factor erythroid 2-related factor 2 (Homo sapiens) (Q16236 whole entry, looked up): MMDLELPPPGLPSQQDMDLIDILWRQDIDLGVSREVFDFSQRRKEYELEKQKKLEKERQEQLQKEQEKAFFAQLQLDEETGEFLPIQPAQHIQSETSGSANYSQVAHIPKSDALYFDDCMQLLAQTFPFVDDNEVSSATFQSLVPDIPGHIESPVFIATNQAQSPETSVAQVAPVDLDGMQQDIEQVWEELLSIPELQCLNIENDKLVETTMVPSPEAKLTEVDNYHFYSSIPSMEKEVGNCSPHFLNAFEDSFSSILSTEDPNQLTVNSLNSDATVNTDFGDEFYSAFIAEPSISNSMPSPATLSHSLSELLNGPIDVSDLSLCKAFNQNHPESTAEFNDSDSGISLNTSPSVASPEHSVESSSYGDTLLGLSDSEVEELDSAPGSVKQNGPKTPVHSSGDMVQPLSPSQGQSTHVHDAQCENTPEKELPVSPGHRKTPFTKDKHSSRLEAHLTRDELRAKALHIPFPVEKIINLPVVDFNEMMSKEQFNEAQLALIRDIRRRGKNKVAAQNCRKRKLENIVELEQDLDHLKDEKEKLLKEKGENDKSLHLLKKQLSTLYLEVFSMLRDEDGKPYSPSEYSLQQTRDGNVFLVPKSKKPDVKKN

As for `Cc1cccc(N)c1N`, the call in [1], in [2], in [3], in [6], in [7] and in [8] was inactive. The outcome in the assay with TIMP1, TIMP1 (gene 7076) is “inactive”; in [10] it was “inactive”; in [12], “inactive”; in assay [14], “inactive”; in assay [15], “inactive”. For the same molecule, the AC50 is 9.92 µM (active) in assay [4]; 50 µM (active) in [5]; 32.3 µM (active) in assay [9]; 17.2 µM (active) in assay [11]; 50 µM (active) in assay [13].
With `C[N+](C)(C)CC1CO1` (stereo not drawn), the molecule was classed as inactive in assay [1], in [2], in assay [3], in assay [16], in [4] and in [5]. Besides, the outcome in [6] is “inactive”; in assay [7] it was “inactive”; in the assay with TIMP1, TIMP1 (gene 7076), “inactive”; in assay [17], “inactive”; in assay [9], “inactive”; in assay [10], “inactive”. Moreover, the molecule was called inactive in [11], in assay [12], in [13], in assay [14] and in assay [15].
`ClCCOCCCl`: the call in assay [1], in assay [2], in assay [3], in assay [16], in assay [4] and in assay [5] was inactive. The outcome in assay [6] is “inactive”; in assay [7], “inactive”; in the assay with TIMP1, TIMP1 (gene 7076), “inactive”; in [17] it was “inactive”; in assay [9] it was “inactive”; in assay [10] it was “inactive”. Further, the outcome in assay [11], in assay [12], in assay [13], in assay [14] and in assay [15] was inactive.
For `[As]#[In]`, the molecule was classed as inactive in [1], in assay [2], in assay [3], in assay [4], in [5] and in assay [6]. Also, the outcome in assay [7] is “inactive”; with TIMP1, TIMP1 (gene 7076), “inactive”; in assay [17] it was “inactive”; in assay [9], “inactive”; in assay [10] it was “inactive”; in assay [11], “inactive”. Further, the molecule was classed as inactive in [12], in [13], in [14] and in [15].
`CC(C)(C)OOC(=O)c1ccccc1`: the outcome in assay [1], in assay [2], in assay [3], in [4], in [5] and in assay [6] was inactive. The outcome in assay [7] was “inactive”; with TIMP1, TIMP1 (gene 7076), “inactive”; in [17], “inactive”; in [9] it was “inactive”; in assay [10], “inactive”; in [11], “inactive”. Further, the result in assay [12], in assay [13], in [14] and in assay [15] was inactive.
For the molecule `CCCCOC(=O)c1ccccc1C(=O)OCc1ccccc1`, the molecule was called inactive in assay [1], in assay [2], in [3], in assay [4], in assay [5] and in [6]. Further, the outcome is “inactive” in assay [7]; “inactive” with TIMP1, TIMP1 (gene 7076); “inactive” in [17]; “inactive” in assay [9]; “inactive” in assay [10]; “inactive” in assay [11]. The molecule was classed as inactive in assay [12], in assay [13], in [14] and in assay [15].

In general, AC50 refers to the midpoint of the concentration-response curve, whichever way the signal moves.

These data come from PubChem BioAssay (EPA / NIEHS).
